# Results taken from PubChem BioAssay (EPA / NIEHS).
# Results filed as inconclusive are left out. Activity calls are given as the source filed them. Rule for the calls, unless noted: active = hit-call score of the fitted dose curve at least 0.9, where 1 is the maximum; inconclusive = response in the unintended direction; inactive = score below 0.9.
# How the values were obtained:
# [1] = target: human Peroxisome Proliferator-activated Receptor alpha (PPARa), PPARA (gene 5465) (UniProt Q07869); assay: ATG_PPARa_TRANS: Attagene TRANS-FACTORIAL HepG2 Assay for human Peroxisome Proliferator-activated Receptor alpha (PPARa) (AID 2283001)
# Summary of the method: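 Reporter transcripts from GAL4-UAS units in transfected HepG2 were quantified 24 h after dosing. Detection used reverse transcription, PCR, fluorescent primer extension and capillary electrophoresis, with DMSO as baseline.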
# [2] = target: Nuclear receptor subfamily 1 group I member 2 (Homo sapiens) (UniProt O75469); assay: ATG_PXR_TRANS: Attagene TRANS-FACTORIAL HepG2 Assay for human Pregnane X Receptor (PXR) (AID 2283008)
# Summary of the method: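 Read-out is fluorescence of labelled reporter cDNA fragments separated by capillary electrophoresis after RT-PCR and HpaI digestion. Source: HepG2 cells carrying PXR-GAL4/UAS reporter constructs, treated 24 h; activity fitted upward relative to DMSO.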
# [3] = target: human RAR-related Orphan Receptor gamma (RORg), RORC (gene 6097) (UniProt P51449); assay: ATG_RORg_TRANS: Attagene TRANS-FACTORIAL HepG2 Assay for human RAR-related Orphan Receptor gamma (RORg) (AID 2283011)
# Summary of the method: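 Reporter transcripts from a transfected RORg-GAL4 chimera in HepG2 cells were quantified 24 h after dosing by RT-PCR, 6-FAM labelling, HpaI digestion and capillary electrophoresis; increases over DMSO baseline were fitted.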
# [4] = target: Retinoic acid receptor RXR-alpha (Homo sapiens) (UniProt P19793); assay: ATG_RXRa_TRANS: Attagene TRANS-FACTORIAL HepG2 Assay for human Retinoid X Receptor alpha (RXRa) (AID 2283012)
# Summary of the method: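 Cells (HepG2) carried transiently transfected GAL4-responsive reporter units. Following a 24 h chemical incubation, reporter mRNA induction was read via RT-PCR fragment analysis; DMSO served as negative control and baseline.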
# [5] = target: human Peroxisome Proliferator-activated Receptor delta (PPARd), PPARD (gene 5467) (UniProt Q03181); assay: ATG_PPARd_TRANS: Attagene TRANS-FACTORIAL HepG2 Assay for human Peroxisome Proliferator-activated Receptor delta (PPARd) (AID 2283002)
# Summary of the method: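 Read-out is induced reporter mRNA, quantified by RT-PCR with fluorescent labelling and capillary electrophoresis after 24 h dosing. Cells are HepG2 transiently carrying multiple GAL4-UAS reporter units driven by exogenous NR-GAL4 chimeras; DMSO serves as baseline.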
# [6] = target: human Retinoic Acid Receptor beta (RARb), RARB (gene 5915) (UniProt P10826); assay: ATG_RARb_TRANS: Attagene TRANS-FACTORIAL HepG2 Assay for human Retinoic Acid Receptor beta (AID 2283004)
# Summary of the method: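 Induction of reporter mRNA from a chimeric RARb-Gal4 construct was measured by RT-PCR, FAM labelling, HpaI digestion and capillary electrophoresis. Measurements followed 24 h compound treatment of transiently transfected human HepG2 liver cells, with DMSO as baseline.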
# [7] = target: Retinoic acid receptor alpha (Homo sapiens) (UniProt P10276); assay: ATG_RARa_TRANS: Attagene TRANS-FACTORIAL HepG2 Assay for human Retinoic Acid Receptor alpha (RARa) (AID 2283005)
# Summary of the method: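 Reporter transcripts, measured by RT-PCR with fluorescent labeling and capillary electrophoresis after 24 h dosing, reflect activity of an exogenous human RARa–GAL4 fusion in transiently transfected HepG2. Fitted for increase relative to DMSO.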
# [8] = target: Peroxisome proliferator-activated receptor gamma (Homo sapiens) (UniProt P37231); assay: ATG_PPARg_TRANS: Attagene TRANS-FACTORIAL HepG2 Assay for human Peroxisome Proliferator-activated Receptor-gamma (PPARg) (AID 2283007)
# Summary of the method: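 Human hepatoma HepG2, transient MRTU transfection, 24 h treatment. mRNA reporter signal by RT-PCR plus capillary electrophoresis, fluorescence detection; fitted for increase over DMSO negative control.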
# [9] = target: human RAR-related Orphan Receptor beta (RORb), RORB (gene 6096) (UniProt Q92753); assay: ATG_RORb_TRANS: Attagene TRANS-FACTORIAL HepG2 Assay for human RAR-related Orphan Receptor beta (RORb) (AID 2283010)
# Summary of the method: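 In this TRANS-format test, human HepG2 cells express chimeric NR-Gal4 fusion proteins driving GAL4-UAS reporters. After 24 h dosing, reporter transcripts are measured by fluorescent RT-PCR/capillary electrophoresis, with DMSO as negative control.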
# [10] = target: human Retinoic Acid Receptor gamma (RARg), RARG (gene 5916) (UniProt P13631); assay: ATG_RARg_TRANS: Attagene TRANS-FACTORIAL HepG2 Assay for human Retinoic Acid Receptor gamma (RARg) (AID 2283009)
# Summary of the method: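 HepG2, RARg-GAL4 TRANS system, 24 h exposure; reporter mRNA by RT-PCR + CE fluorescence; increase over DMSO.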
# [11] = read-out: Intercellular Adhesion Molecule 1 (ICAM1), ICAM1 (gene 3383); assay: BSK_3C_ICAM1: BioMAP Diversity Plus: 3C Assay for Intercellular Adhesion Molecule 1 (ICAM1) Biomarker Activity (AID 2283003; active = hit-call score of the fitted dose curve at least 0.9, where 1 is the maximum; inactive = score below 0.9); details: primary human endothelial cells (HUVEC); actives raise or lower the signal
# Summary of the method: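 Human vascular endothelial primary cells, 3C conditions, 24 h treatment. ICAM-1 by ELISA.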
# [12] = BSK_3C_Proliferation: Cell Proliferation Assessment in the BioMAP Diversity Plus: 3C Assay (AID 2283006; active = hit-call score of the fitted dose curve at least 0.9, where 1 is the maximum; inactive = score below 0.9;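 for AC50: potency may reflect either rise or fall in cell number versus DMSO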); details: primary human endothelial cells (HUVEC)
# Summary of the method: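 Proliferation of human vascular endothelial primary cells after 48 h dosing, quantified as SRB-stained protein at 560 nm relative to DMSO.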
# [13] = target: human Retinoid X Receptor beta (RXRb), RXRB (gene 6257) (UniProt P28702); assay: ATG_RXRb_TRANS: Attagene TRANS-FACTORIAL HepG2 Assay for human Retinoid X Receptor beta (RXRb) (AID 2283013)
# Summary of the method: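 Multiplexed TRANS reporter assay in HepG2; 24 h dosing; reporter mRNA by RT-PCR/CE fluorescence; gain-of-signal relative to DMSO.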
# [14] = target: human Thyroid Receptor alpha (THRa1), THRA (gene 7067) (UniProt P10827); assay: ATG_THRa1_TRANS: Attagene TRANS-FACTORIAL HepG2 Assay for human Thyroid Receptor alpha (THRa1) (AID 2283014)
# Summary of the method: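 Transcripts from GAL4-UAS-driven reporters, measured after 24 h compound exposure by RT-PCR plus capillary electrophoresis of 6-FAM-labeled fragments, were fitted for gain of signal relative to DMSO. Cells: transiently transfected HepG2 expressing NR-Gal4 chimeras.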
# [15] = read-out: E-selectin (Homo sapiens) (UniProt P16581); assay: BSK_3C_Eselectin: BioMAP Diversity Plus: 3C Assay for Eselectin Biomarker Activity (AID 2283015; active = hit-call score of the fitted dose curve at least 0.9, where 1 is the maximum; inactive = score below 0.9;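 for outcome: cell surface E-selectin protein quantified by ELISA 24 h after dosing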); details: primary human endothelial cells (HUVEC); actives raise or lower the signal
# Summary of the method: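 E-selectin ELISA readout, fitted bidirectionally relative to DMSO, taken 24 h post-dosing in HUVEC cultures of the 3C system. Overt cytotoxicity tracked with sulforhodamine B staining of parallel wells.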
# [16] = read-out: Interleukin-1 alpha (IL1a), IL1A (gene 3552); assay: BSK_BE3C_IL1a: BioMAP Diversity Plus: BE3C Assay for Interleukin-1 alpha (IL1a) Biomarker Activity (AID 2283016; active = hit-call score of the fitted dose curve at least 0.9, where 1 is the maximum; inactive = score below 0.9); details: primary human bronchial epithelial cells; actives raise or lower the signal
# Summary of the method: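 Cultures of primary human bronchial epithelial cells receive test chemical. After 24 h, IL-1a is quantified by ELISA, while parallel wells are fixed in TCA and SRB-stained for total protein. Changes in either direction are fitted relative to DMSO.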
# [17] = read-out: Monocyte Chemoattractant Protein-1 (MCP1), CCL2 (gene 6347); assay: BSK_3C_MCP1: BioMAP Diversity Plus: 3C Assay for Monocyte Chemoattractant Protein-1 (MCP1) Biomarker Activity (AID 2283017; active = hit-call score of the fitted dose curve at least 0.9, where 1 is the maximum; inactive = score below 0.9); details: primary human endothelial cells (HUVEC); actives raise or lower the signal
# Summary of the method: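 MCP-1 was measured by ELISA 24 h after dosing in primary HUVEC 3C cultures and fitted in both directions relative to DMSO; cytotoxicity was checked by SRB total-protein staining in parallel wells.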
# [18] = read-out: Monocyte Chemoattractant Protein-1 (MCP1), CCL2 (gene 6347); assay: BSK_4H_MCP1: BioMAP Diversity Plus: 4H Assay for Monocyte Chemoattractant Protein-1 (MCP1) Biomarker Activity (AID 2283018; active = hit-call score of the fitted dose curve at least 0.9, where 1 is the maximum; inactive = score below 0.9); details: primary human endothelial cells (HUVEC); actives raise or lower the signal
# Summary of the method: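 Readout: MCP-1 ELISA on compound-treated HUVEC, sampled 24 h post-dosing. Baseline and negative control DMSO; bidirectional fit. Overt toxicity checked alongside by sulforhodamine B protein staining at time of biomarker measurement.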
# [19] = read-out: Human Leukocyte Antigen - DR isotype (HLADR), HLA-DRA (gene 3122); assay: BSK_3C_HLADR: BioMAP Diversity Plus: 3C Assay for Human Leukocyte Antigen - DR isotype (HLADR) Biomarker Activity (AID 2283019; active = hit-call score of the fitted dose curve at least 0.9, where 1 is the maximum; inactive = score below 0.9;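 for outcome: ELISA of cell-surface HLA-DR on HUVEC 24 h after dosing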); details: primary human endothelial cells (HUVEC); actives raise or lower the signal
# Summary of the method: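 Bidirectional fitting against DMSO was applied to the HLA-DR ELISA signal from human umbilical vein endothelial cells, 24 h post-dose. Cytotoxicity came from parallel SRB total-protein staining; 3C proliferation was counted by SRB at 48 h.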
# [20] = read-out: Interleukin-8 (IL8), CXCL8 (gene 3576); assay: BSK_3C_IL8: BioMAP Diversity Plus: 3C Assay for Interleukin-8 (IL8) Biomarker Activity (AID 2283020; active = hit-call score of the fitted dose curve at least 0.9, where 1 is the maximum; inactive = score below 0.9); details: primary human endothelial cells (HUVEC); actives raise or lower the signal
# Summary of the method: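 Human vascular endothelial cells (umbilical vein) in the 3C system; IL-8 level detected by ELISA at 24 h post-dose, with DMSO as baseline.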
# human Retinoic Acid Receptor gamma (RARg), RARG (gene 5916), sequence (P13631 whole entry, looked up, the tested form may be a part): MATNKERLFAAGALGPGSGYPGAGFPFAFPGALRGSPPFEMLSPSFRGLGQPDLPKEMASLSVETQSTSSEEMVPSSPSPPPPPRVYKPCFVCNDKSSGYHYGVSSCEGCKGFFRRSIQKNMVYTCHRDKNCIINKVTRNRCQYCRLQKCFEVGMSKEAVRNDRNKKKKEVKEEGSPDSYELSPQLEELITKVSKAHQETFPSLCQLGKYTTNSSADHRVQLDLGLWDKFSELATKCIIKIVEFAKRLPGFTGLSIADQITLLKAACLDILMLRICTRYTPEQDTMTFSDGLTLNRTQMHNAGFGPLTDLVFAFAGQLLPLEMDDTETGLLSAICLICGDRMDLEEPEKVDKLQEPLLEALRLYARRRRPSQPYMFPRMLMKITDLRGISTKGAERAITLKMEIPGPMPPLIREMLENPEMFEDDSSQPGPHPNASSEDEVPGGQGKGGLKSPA
# human RAR-related Orphan Receptor beta (RORb), RORB (gene 6096), sequence (Q92753 whole entry, looked up, the tested form may be a part): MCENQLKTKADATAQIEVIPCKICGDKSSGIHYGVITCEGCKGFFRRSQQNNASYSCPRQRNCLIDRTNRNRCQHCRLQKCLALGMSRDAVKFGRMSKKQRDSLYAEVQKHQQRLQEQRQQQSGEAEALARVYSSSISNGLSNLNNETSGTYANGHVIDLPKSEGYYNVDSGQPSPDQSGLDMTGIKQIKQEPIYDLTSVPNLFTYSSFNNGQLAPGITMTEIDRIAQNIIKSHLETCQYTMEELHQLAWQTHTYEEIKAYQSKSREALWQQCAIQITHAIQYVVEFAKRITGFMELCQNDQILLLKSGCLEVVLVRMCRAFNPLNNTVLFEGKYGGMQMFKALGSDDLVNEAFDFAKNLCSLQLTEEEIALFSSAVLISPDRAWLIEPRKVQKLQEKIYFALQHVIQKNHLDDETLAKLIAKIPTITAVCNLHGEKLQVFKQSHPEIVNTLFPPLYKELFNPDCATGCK
# human RAR-related Orphan Receptor gamma (RORg), RORC (gene 6097), sequence (P51449 whole entry, looked up, the tested form may be a part): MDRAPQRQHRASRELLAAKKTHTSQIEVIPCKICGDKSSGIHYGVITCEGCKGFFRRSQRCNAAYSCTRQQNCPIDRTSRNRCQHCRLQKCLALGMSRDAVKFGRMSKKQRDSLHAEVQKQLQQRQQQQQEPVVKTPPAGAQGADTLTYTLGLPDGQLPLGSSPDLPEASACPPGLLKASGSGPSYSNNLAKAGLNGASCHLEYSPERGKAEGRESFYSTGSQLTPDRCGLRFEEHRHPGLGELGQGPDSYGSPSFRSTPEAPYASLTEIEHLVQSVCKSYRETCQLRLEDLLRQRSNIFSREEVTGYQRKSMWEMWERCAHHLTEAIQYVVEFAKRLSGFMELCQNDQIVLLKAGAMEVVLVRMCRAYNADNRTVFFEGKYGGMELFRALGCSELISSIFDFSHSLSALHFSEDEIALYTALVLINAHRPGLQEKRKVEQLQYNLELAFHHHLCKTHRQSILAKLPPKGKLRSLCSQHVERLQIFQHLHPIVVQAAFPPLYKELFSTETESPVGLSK
# human Thyroid Receptor alpha (THRa1), THRA (gene 7067), sequence (P10827 whole entry, looked up, the tested form may be a part): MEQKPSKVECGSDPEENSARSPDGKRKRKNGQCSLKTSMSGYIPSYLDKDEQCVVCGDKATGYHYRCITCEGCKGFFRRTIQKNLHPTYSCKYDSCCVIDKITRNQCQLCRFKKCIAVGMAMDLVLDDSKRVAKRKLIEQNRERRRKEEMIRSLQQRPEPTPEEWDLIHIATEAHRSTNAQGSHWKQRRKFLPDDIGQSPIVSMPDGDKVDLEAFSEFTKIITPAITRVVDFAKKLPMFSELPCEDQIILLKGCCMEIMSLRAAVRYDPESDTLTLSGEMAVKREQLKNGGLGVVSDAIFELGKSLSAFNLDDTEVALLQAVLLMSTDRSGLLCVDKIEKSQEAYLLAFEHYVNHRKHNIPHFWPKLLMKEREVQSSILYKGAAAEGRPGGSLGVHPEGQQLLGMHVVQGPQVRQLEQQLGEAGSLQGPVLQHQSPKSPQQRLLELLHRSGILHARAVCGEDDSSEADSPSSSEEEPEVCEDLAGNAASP
# E-selectin (Homo sapiens), sequence (P16581 whole entry, looked up): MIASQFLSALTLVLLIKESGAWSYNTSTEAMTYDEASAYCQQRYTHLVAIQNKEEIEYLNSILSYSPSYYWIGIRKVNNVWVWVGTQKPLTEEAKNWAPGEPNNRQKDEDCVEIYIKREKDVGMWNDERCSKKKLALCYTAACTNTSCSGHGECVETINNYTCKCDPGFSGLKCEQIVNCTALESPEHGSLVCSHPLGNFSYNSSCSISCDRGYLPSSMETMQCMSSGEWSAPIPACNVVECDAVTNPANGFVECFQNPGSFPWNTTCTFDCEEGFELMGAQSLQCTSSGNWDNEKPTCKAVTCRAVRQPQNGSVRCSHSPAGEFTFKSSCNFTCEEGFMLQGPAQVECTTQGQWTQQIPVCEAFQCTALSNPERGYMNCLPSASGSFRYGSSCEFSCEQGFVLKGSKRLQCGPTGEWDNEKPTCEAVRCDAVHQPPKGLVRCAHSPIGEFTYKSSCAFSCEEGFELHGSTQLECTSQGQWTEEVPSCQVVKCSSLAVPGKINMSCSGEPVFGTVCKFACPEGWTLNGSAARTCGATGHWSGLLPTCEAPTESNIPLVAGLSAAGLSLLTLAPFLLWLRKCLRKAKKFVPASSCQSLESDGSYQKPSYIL
# human Retinoic Acid Receptor beta (RARb), RARB (gene 5915), sequence (P10826 whole entry, looked up, the tested form may be a part): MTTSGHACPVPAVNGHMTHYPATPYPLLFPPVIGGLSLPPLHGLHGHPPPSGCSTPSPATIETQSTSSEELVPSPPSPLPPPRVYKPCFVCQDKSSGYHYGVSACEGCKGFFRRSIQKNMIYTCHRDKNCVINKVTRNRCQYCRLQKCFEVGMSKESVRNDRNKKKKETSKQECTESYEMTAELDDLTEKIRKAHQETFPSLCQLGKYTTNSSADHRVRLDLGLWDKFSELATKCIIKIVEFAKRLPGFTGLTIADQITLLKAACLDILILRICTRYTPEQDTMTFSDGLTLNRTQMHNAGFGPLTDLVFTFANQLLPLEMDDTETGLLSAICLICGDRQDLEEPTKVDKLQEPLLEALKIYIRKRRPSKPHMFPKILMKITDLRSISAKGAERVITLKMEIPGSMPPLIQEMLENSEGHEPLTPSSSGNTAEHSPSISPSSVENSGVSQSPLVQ
# Retinoic acid receptor RXR-alpha (Homo sapiens), sequence (P19793 whole entry, looked up, the tested form may be a part): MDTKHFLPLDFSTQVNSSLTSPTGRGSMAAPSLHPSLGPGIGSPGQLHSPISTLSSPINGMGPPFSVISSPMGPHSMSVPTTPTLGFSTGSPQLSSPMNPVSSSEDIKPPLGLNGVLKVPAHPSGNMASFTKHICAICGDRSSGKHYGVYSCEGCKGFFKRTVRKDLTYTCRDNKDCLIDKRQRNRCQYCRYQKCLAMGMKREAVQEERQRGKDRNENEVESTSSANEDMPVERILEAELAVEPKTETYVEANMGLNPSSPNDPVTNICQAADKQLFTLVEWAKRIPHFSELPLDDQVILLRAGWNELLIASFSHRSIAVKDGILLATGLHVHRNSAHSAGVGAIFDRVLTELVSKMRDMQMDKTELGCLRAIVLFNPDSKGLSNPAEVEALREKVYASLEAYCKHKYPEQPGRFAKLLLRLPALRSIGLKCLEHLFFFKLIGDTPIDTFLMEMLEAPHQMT
# Retinoic acid receptor alpha (Homo sapiens), sequence (P10276 whole entry, looked up, the tested form may be a part): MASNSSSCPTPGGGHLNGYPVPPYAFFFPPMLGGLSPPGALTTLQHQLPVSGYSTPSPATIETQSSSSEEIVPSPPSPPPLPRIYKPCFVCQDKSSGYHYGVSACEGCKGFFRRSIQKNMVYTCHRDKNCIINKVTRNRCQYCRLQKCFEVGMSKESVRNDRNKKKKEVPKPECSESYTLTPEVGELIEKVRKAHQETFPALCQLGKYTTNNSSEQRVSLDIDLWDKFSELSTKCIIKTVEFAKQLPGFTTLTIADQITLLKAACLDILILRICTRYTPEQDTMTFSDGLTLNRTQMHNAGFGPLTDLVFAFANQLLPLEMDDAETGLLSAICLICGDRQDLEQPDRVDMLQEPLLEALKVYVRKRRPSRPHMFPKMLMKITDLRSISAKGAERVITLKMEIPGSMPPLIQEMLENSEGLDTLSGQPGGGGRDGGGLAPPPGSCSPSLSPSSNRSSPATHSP
# human Retinoid X Receptor beta (RXRb), RXRB (gene 6257), sequence (P28702 whole entry, looked up): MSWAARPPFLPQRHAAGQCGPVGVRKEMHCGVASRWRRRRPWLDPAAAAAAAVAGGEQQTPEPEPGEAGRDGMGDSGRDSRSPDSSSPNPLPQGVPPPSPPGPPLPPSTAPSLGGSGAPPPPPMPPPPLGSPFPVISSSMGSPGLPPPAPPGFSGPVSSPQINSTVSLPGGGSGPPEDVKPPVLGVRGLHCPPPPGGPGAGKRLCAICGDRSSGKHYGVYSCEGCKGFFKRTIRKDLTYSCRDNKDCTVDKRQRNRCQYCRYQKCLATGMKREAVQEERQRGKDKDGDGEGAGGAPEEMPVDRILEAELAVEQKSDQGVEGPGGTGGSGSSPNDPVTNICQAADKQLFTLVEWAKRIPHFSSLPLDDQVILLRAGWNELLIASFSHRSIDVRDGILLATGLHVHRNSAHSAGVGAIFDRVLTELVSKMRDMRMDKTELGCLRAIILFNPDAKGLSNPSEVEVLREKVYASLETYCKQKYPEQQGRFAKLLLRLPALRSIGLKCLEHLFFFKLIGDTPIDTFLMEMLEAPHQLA
# Peroxisome proliferator-activated receptor gamma (Homo sapiens), sequence (P37231 whole entry, looked up): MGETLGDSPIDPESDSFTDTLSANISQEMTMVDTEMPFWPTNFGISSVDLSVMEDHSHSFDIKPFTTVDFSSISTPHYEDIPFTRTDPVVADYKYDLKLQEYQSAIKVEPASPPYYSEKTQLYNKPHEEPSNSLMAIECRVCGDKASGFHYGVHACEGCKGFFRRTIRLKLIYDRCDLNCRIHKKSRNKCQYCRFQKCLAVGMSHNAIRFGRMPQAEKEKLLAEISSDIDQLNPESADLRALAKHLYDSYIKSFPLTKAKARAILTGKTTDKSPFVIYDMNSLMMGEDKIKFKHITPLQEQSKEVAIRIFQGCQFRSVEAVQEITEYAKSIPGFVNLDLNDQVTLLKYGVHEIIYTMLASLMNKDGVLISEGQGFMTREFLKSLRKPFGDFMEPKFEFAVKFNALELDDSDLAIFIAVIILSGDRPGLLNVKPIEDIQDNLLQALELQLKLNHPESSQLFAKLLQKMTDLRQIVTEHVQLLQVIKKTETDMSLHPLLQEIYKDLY
smiles,measurement,setting,value
Nc1ccc(Cl)cc1Cl,outcome,[1],inactive
same,outcome,[2],inactive
same,outcome,[3],inactive
same,outcome,[4],inactive
CCCNC(=O)NS(=O)(=O)c1ccc(Cl)cc1,outcome,[5],inactive
same,outcome,[6],inactive
same,outcome,[7],inactive
same,outcome,[8],inactive
same,outcome,[2],inactive
same,outcome,[9],inactive
same,outcome,[3],inactive
same,outcome,[4],inactive
CCCCCCCCCCCCCCCC(=O)OCC,outcome,[5],inactive
same,outcome,[6],inactive
same,outcome,[7],inactive
same,outcome,[2],inactive
same,outcome,[10],inactive
same,outcome,[4],inactive
C#CC1(O)CC[C@H]2[C@@H]3CCC4=CCCC[C@@H]4[C@H]3CC[C@@]21C (stereo partly specified),outcome,[5],inactive
same,AC50,[11],10.7 µM (active)
same,outcome,[6],inactive
same,outcome,[7],inactive
same,AC50,[12],11 µM (active)
same,outcome,[8],inactive
same,AC50,[2],2.14 µM (active)
same,outcome,[4],inactive
same,outcome,[13],inactive
same,outcome,[14],inactive
same,AC50,[15],8.71 µM (active)
same,AC50,[16],35.5 µM (active)
same,AC50,[17],11 µM (active)
same,AC50,[18],9.46 µM (active)
same,AC50,[19],10.8 µM (active)
same,AC50,[20],10.2 µM (active)
O=C(O)c1cc(Cl)cc([N+](=O)[O-])c1Cl,outcome,[1],inactive
same,outcome,[8],inactive
same,outcome,[4],inactive
same,outcome,[14],inactive
CCCCCC(C)O (stereo unspecified),outcome,[5],inactive
same,outcome,[6],inactive
same,outcome,[8],inactive
same,outcome,[9],inactive
same,outcome,[4],inactive
O=C1CCCCCN1SSN1CCCCCC1=O,outcome,[1],inactive
same,outcome,[8],inactive
same,outcome,[3],inactive
same,outcome,[4],inactive
same,outcome,[14],inactive
CCN(CC#N)c1cccc(C)c1,outcome,[5],inactive
same,outcome,[6],inactive
same,outcome,[8],inactive
same,outcome,[2],inactive
same,outcome,[3],inactive
same,outcome,[13],inactive
COC(=O)c1ccccc1OC,outcome,[1],inactive
same,outcome,[2],inactive
same,outcome,[3],inactive
CCO[Si](C)(OCC)OCC,outcome,[5],inactive
same,outcome,[11],inactive
same,outcome,[12],inactive
same,outcome,[2],inactive
same,outcome,[9],inactive
same,outcome,[15],inactive
same,outcome,[16],inactive
same,outcome,[17],inactive
same,outcome,[18],inactive
same,outcome,[19],inactive
same,outcome,[20],inactive
OC1CCCCCCCCCCC1,outcome,[5],inactive
same,outcome,[6],inactive
same,outcome,[8],inactive
same,outcome,[10],inactive
same,outcome,[4],inactive
same,AC50,[13],44.6 µM (active)
CC(=O)Oc1ccc(C(C)=O)cc1,outcome,[1],inactive
same,outcome,[10],inactive
same,outcome,[9],inactive
same,outcome,[3],inactive
same,outcome,[4],inactive
C1=CCCC1,outcome,[1],inactive
same,outcome,[2],inactive
same,outcome,[3],inactive
same,outcome,[4],inactive
same,outcome,[13],inactive
same,outcome,[14],inactive
CCN(CCO)c1cccc(C)c1,outcome,[5],inactive
same,outcome,[8],inactive
same,AC50,[2],27 µM (active)
same,outcome,[10],inactive
same,outcome,[4],inactive
same,outcome,[13],inactive
